# Source: PubChem BioAssay (NCATS)
# A number with no mark means an inactive call. Results filed as inconclusive are left out. Activity calls are given as the source filed them. Unless noted, the call rests on the fitted dose curve; in most records, active means well fitted curve in either direction with a large enough effect (not every such curve was filed as active); inconclusive means small, poorly fitted or top-dose-only effect, or another doubt; inactive means flat fitted curve, though single readings scatter.
# Tests used:
# [1] = biological target: Lysosomal acid glucosylceramidase (Homo sapiens) (UniProt P04062); assay: Glucocerebrosidase-p2 (AID 348; in the data active means potency below about 10 µM; further: potency means the concentration at half of the fitted maximal effect); settings: purified GBA, blue fluorogenic substrate, 40 min
# Sequence of Lysosomal acid glucosylceramidase (Homo sapiens) (P04062 whole entry, looked up): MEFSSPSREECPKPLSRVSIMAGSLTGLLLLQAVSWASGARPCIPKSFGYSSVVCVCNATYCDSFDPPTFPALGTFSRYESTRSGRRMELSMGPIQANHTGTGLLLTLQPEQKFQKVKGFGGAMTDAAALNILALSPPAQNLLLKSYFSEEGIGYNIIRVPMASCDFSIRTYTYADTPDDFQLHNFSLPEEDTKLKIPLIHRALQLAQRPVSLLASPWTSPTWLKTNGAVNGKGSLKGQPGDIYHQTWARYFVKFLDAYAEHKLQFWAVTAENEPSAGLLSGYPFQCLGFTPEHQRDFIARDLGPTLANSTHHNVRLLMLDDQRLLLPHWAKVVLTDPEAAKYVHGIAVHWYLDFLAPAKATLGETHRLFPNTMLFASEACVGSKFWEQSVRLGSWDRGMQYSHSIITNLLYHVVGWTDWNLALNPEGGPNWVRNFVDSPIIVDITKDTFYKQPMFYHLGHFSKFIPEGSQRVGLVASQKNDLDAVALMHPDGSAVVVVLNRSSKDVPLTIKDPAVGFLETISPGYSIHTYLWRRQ
# Procedure, shortened: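 Normal human glucocerebrosidase (0.2 nM) with blue fluorogenic substrate (80 uM final) in citrate/phosphate pH 5.9 with 10mM sodium taurocholate, 0.01% tween-20; 40 min RT, NaOH/glycine stop; fluorescence Ex 365/Em 440; AC50 from a titration from 0.6 nM upwards.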
# [2] = AP1 Signaling Pathway (AID 357); settings: ME-180 AP-1-bla reporter, EGF-induced, beta-lactamase ratio, 5 h; at 7.69 µM (top of the series) unless noted;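 further: ME-180 reporter cells stimulated with EGF at its EC50 level; on the % scale 0 is the no-effect control and ±100 the full control effect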
# Procedure, shortened: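 Titration-series screen for positive or negative modulators of EC50 EGF-induced signaling in ME-180 cells carrying an AP-1-driven beta-lactamase reporter. After 5 hours at 37 degrees Celsius, CCF4 460nm/530nm emission ratio gave %Activity; AC50 values derived.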
# [3] = Stat Signaling Pathway (AID 446); settings: ME-180 (cervical carcinoma) SIE beta-lactamase reporter, IL-6 stimulated, 5 h; at 7.69 µM (top of the series) unless noted;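 further: ME-180 cervical cancer cells given 40 pM IL-6 alongside compound; SIE-controlled beta-lactamase reporter measured as 460/530 nm FRET emission ratio; on the % scale 0 is the no-effect control and ±100 the full control effect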
# Procedure, shortened: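 Normalization used AC90 stimulation (300 pM IL-6) and AC90 inhibition (125 nM pan-JAK inhibitor at 40 pM IL-6). The underlying signal is SIE-driven beta-lactamase in ME-180 cells after 5 h IL-6 exposure with compound.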
# [4] = biological target: Glucocorticoid receptor (Homo sapiens) (UniProt P04150); assay: GR-GFP Redistribution (AID 450;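 active means compounds whose dose series gives a full or clear partial fitted curve of increased nuclear translocation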; further: potency means the concentration at half of the fitted maximal effect); settings: U2OS GR-GFP nuclear translocation, laser cytometry, 2 h
# Sequence of Glucocorticoid receptor (Homo sapiens) (P04150 whole entry, looked up, the tested form may be a part): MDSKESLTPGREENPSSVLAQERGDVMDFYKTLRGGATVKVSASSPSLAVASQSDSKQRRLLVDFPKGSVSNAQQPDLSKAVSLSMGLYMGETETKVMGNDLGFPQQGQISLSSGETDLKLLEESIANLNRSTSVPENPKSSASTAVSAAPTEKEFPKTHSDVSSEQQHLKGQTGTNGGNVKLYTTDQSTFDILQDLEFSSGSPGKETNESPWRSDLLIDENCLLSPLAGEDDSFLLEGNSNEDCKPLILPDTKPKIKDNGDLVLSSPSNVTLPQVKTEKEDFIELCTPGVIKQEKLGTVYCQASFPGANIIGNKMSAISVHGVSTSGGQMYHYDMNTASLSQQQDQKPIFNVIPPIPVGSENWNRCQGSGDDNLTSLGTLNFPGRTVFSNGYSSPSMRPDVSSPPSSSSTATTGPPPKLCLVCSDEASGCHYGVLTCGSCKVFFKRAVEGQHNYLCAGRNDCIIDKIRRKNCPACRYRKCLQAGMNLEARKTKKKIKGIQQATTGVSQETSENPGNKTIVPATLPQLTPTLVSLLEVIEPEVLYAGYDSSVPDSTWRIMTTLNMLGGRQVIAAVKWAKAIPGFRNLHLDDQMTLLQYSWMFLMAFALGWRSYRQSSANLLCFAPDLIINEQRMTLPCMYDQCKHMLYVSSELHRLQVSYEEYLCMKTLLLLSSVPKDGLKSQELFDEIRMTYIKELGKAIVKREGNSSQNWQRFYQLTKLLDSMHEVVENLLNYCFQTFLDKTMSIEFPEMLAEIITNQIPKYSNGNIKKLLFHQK
# [5] = biological target: Glucocorticoid receptor (Homo sapiens) (UniProt P04150); assay: GR-EFC Redistribution (AID 451; calls by dose curve; further: potency means the concentration at half of the fitted maximal effect); settings: CHO-K1 GR-EFC translocation, beta-gal luminescence, 2 h
# Procedure, shortened: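 CHO-K1 cells stably expressing nuclear-localized β-gal enzyme acceptor and GR fused C-terminally to the enzyme donor fragment; ligand-driven nuclear translocation restores β-gal by complementation. Compounds titrated up to 46 uM final, 2 h at 37 °C; luminescence read.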
# [6] = biological target: Mitogen-activated protein kinase 10 (Mus musculus) (UniProt Q61831); assay: JNK3 AlphaScreen Assay (AID 530); settings: JNK3 lysate, c-Jun phosphorylation; series mostly up to 57.1 µM;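 further: kinase came from lysate of stimulated human HepG2 cells; signal reports phosphorylation of biotinylated GST-cJun 1-79 at Ser73 with 10 µM ATP; on the % scale 0 is the no-effect control and ±100 the full control effect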
# Procedure, shortened: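 Biotinylated GST-cJun(1-79) served as substrate for JNK3 in HepG2 lysates stimulated with IL-1beta and TNF-alpha. ATP was 10 uM final, pH 7.6. Ser73 phosphorylation was quantified by AlphaScreen (680 nm excitation).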
# [7] = biological target: 3',5'-cyclic-AMP phosphodiesterase 4B (Homo sapiens) (UniProt Q07343); assay: qHTS Assay for Inhibitors of PDE-IV (AID 607; active means well fitted activation curve with a large enough effect in the main read-out, with a control signal flat, not every such curve was filed as active; further: % of control where 0% means no effect); settings: HEK293 ACTOne CNG channel cells, membrane potential fluorescence; series mostly up to 22.9 µM
# Sequence of 3',5'-cyclic-AMP phosphodiesterase 4B (Homo sapiens) (Q07343 whole entry, looked up): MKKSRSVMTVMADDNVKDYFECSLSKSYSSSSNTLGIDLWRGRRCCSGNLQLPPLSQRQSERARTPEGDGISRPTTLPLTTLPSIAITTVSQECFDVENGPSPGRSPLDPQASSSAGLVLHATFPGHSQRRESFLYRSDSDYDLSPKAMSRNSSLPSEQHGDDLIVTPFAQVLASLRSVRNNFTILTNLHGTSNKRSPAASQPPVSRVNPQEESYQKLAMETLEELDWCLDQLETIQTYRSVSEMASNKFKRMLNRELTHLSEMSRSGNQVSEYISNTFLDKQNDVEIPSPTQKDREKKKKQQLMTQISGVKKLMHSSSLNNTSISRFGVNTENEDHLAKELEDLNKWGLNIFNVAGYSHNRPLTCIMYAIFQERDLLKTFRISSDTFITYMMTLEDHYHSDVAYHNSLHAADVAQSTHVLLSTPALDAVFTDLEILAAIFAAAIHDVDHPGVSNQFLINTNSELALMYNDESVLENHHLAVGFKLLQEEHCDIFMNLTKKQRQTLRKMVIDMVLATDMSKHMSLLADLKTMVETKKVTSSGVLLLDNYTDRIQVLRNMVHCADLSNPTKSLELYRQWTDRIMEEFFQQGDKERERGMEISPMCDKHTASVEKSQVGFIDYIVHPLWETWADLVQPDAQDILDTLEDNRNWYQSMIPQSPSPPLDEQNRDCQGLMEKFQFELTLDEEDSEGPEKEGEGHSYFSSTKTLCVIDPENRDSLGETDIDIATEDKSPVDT
# Procedure, shortened: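 HEK293 ACTOne cells with CNG channel (1000/well), endogenous PDE4; membrane potential dye, compounds up to 22.9 uM final. Fluorescence Ex 535/Em 590; RO 20-1724 (100 uM final) as reference.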
# [8] = biological target: Cytochrome P450 1A2 (Homo sapiens) (UniProt P05177); assay: p450-cyp1a2 (AID 410; calls by dose curve; further: potency means the concentration at half of the fitted maximal effect;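 on activity change, negative = inhibition: -100% = full effect of reference inhibitor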); settings: recombinant CYP1A2, luciferin-ME demethylation, luminescence; series mostly up to 11.4 µM
# Sequence of Cytochrome P450 1A2 (Homo sapiens) (P05177 whole entry, looked up): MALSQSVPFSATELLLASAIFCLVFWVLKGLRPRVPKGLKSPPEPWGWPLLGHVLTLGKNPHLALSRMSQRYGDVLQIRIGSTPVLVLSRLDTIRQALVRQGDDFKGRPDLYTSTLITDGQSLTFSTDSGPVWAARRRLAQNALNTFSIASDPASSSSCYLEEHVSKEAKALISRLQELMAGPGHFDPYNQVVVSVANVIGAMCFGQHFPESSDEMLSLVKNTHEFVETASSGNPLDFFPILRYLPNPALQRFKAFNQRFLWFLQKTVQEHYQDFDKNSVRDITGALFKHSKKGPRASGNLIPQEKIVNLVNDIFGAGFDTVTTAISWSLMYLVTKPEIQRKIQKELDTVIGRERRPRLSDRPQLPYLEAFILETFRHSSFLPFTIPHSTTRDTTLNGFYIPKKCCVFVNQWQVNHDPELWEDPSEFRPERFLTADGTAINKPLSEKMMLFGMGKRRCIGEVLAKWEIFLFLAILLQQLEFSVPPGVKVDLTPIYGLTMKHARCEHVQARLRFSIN
# Procedure, shortened: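 20nM CYP1A2, 100uM Luciferin-ME (=Km), 100mM KPO4; cpd 10 min RT; +NADPH regen, 60 min RT; stop/detect 20 min; luminescence. Normalized to furafylline 57 uM = full inhibition.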
# [9] = NFAT Signaling Pathway (AID 444); settings: Jurkat NFAT-bla M1, carbachol, beta-lactamase ratio, 5 h; at 7.69 µM (top of the series) unless noted;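 further: carbachol stimulus at about its EC50 of 1 µM final; on the % scale 0 is the no-effect control and ±100 the full control effect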
# Procedure, shortened: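 Jurkat cells carrying an NFAT-driven β-lactamase reporter and co-transfected muscarinic M1 receptor were treated with compound plus carbachol (1 uM final, an EC50 level) for 5 h at 37 °C. CCF4 loading followed for 1 h at RT; 460/530 nm ratio gave %activity.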
# [10] = biological target: Cytochrome P450 3A4 (Homo sapiens) (UniProt P08684); assay: qHTS Assay for Activators of Cytochrome P450 3A4 (AID 885; active means well fitted curve in the direction sought with a large enough effect; an effect the other way counts as inactive or inconclusive; further: nearly all actives have a fitted effect of over 65% in size); settings: recombinant CYP3A4, Luciferin-PPXE luminescence, 60 min; series mostly up to 57.1 µM
# Sequence of Cytochrome P450 3A4 (Homo sapiens) (P08684 whole entry, looked up): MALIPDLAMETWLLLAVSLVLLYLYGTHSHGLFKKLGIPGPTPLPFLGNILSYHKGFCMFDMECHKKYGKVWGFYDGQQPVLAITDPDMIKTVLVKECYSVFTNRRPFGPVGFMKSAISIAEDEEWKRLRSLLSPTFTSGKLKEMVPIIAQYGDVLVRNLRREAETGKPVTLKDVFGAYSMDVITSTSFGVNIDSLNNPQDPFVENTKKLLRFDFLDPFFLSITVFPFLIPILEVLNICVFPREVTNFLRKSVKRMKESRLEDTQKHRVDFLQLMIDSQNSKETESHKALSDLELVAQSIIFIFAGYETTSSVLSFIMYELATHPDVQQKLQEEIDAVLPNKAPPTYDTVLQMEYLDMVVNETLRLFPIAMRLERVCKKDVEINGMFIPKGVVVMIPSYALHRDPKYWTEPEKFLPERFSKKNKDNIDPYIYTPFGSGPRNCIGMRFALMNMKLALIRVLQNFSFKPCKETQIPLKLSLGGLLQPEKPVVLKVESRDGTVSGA
# Procedure, shortened: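 Human CYP3A4 dealkylates Luciferin-PPXE to luciferin, which luciferase detection converts to light. Substrate was at its KM (25uM), buffer 200mM KPO4, reaction 60 min at RT.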
# [11] = biological target: Cytochrome P450 2D6 (Homo sapiens) (UniProt P10635); assay: qHTS Assay for Inhibitors and Substrates of Cytochrome P450 2D6 (AID 891; active means well fitted curve in the direction sought with a large enough effect; an effect the other way counts as inactive or inconclusive; further: potency means the concentration at half of the fitted maximal effect; nearly all actives have a fitted effect of over 60% in size); settings: recombinant CYP2D6, luciferin-ME EGE luminescence; series mostly up to 11.4 µM
# Procedure, shortened: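 Luminescent read-out of luciferin formed by 5 nM human CYP2D6 demethylating 30 uM Luciferin-ME EGE (Km level) over 60 min at room temperature after NADPH regeneration addition. Data normalized to full inhibition by 1.43 uM quinidine.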
# [12] = biological target: Guanine nucleotide-binding protein G(i) subunit alpha-1 (Homo sapiens) (UniProt P63096); assay: qHTS Assay for Inhibitors of RGS12 GoLoco Motif Activity (Green Fluorophore) (AID 879; active means well fitted curve in the direction sought with a large enough effect; an effect the other way counts as inactive or inconclusive;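 further: 0% = labeled peptide with Gαi1 and full inhibition = labeled peptide alone without protein; negative values mean loss of peptide binding seen as reduced polarization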); settings: Galphai1/FITC-RGS12 GoLoco peptide, fluorescence polarization; series mostly up to 57.1 µM
# Sequence of Guanine nucleotide-binding protein G(i) subunit alpha-1 (Homo sapiens) (P63096 whole entry, looked up): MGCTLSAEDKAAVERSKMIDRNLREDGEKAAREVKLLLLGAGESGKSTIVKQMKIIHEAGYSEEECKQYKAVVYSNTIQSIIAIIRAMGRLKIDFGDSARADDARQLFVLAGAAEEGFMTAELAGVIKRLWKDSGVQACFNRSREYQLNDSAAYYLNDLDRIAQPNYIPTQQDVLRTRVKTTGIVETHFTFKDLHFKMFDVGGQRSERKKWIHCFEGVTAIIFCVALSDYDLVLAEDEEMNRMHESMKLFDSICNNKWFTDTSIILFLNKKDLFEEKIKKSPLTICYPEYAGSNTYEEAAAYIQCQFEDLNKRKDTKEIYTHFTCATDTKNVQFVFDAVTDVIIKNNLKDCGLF
# Procedure, shortened: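 A drop in FITC polarization marked displacement of the FITC-tagged RGS12 GoLoco peptide (10 nM) from Gαi1 (50 nM). Compounds were incubated 10 min at room temperature in Tris pH 7.5 buffer containing 150 mM NaCl, 0.1 mM GDP and 0.05% NP40; unlabeled peptide titration served as control.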
# [13] = qHTS Assay for Identification of Small Molecule Agonists for Thrombopoietin (TPO) Signaling Pathway (AID 917; active means well fitted curve in the direction sought with a large enough effect; an effect the other way counts as inactive or inconclusive; further: on the % scale 0 is the no-effect control and ±100 the full control effect); settings: TPO signaling pathway reporter cells, agonist qHTS; series mostly up to 38.5 µM
# Procedure, shortened: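 Luciferase reporter (Glycoprotein IIb promoter) in IL-3-deprived Ba/F3 cells carrying human TPO receptor; compounds co-added with 26 pM TPO, incubated 24 h, 37 C. Steadylite luminescence measured after 10 min.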
# [14] = biological target: Muscarinic acetylcholine receptor M1 (Rattus norvegicus) (UniProt P08482); assay: qHTS Assay for Antagonists of Acetylcholine Muscarinic M1 Receptor: Measurement of IP-One Response (AID 944; active means well fitted curve in the direction sought with a large enough effect; an effect the other way counts as inactive or inconclusive; further: nearly all actives have a fitted effect of over 75% in size); settings: CHO-M1 cells, IP-One HTRF, antagonist mode; series mostly up to 46.1 µM
# Sequence of Muscarinic acetylcholine receptor M1 (Rattus norvegicus) (P08482 whole entry, looked up): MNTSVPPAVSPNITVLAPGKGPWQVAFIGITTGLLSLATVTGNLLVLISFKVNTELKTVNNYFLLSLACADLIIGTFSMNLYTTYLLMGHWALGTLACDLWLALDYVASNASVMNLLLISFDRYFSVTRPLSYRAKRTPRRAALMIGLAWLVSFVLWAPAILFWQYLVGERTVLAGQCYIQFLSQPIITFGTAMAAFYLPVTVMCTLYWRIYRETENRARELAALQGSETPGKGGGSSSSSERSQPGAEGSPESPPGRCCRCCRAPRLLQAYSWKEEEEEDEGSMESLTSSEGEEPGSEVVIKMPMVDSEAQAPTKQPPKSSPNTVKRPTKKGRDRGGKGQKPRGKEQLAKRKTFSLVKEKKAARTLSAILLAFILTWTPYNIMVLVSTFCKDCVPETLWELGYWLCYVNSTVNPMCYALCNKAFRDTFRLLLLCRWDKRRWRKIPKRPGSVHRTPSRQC
# Procedure, shortened: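 Read-out: HTRF competition between d2-IP1 and Eu-cryptate anti-IP1 antibody, emission 620 and 665 nm. Stimulus was carbachol, EC80 (200 nM), for 30 min in M1-CHO cells (rat receptor), after 10 min compound pre-treatment.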
# [15] = biological target: Pyruvate kinase (Leishmania mexicana) (UniProt Q27686); assay: qHTS Validation Assay for Inhibitors of Leishmania Mexicana Pyruvate Kinase (AID 945; active means well fitted curve in the direction sought with a large enough effect; an effect the other way counts as inactive or inconclusive;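 further: 0% = DMSO only neutral control wells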); settings: purified L. mexicana pyruvate kinase, enzyme activity, E451W mutant enzyme; series mostly up to 57.5 µM
# Sequence of Pyruvate kinase (Leishmania mexicana) (Q27686 2-499 E452W): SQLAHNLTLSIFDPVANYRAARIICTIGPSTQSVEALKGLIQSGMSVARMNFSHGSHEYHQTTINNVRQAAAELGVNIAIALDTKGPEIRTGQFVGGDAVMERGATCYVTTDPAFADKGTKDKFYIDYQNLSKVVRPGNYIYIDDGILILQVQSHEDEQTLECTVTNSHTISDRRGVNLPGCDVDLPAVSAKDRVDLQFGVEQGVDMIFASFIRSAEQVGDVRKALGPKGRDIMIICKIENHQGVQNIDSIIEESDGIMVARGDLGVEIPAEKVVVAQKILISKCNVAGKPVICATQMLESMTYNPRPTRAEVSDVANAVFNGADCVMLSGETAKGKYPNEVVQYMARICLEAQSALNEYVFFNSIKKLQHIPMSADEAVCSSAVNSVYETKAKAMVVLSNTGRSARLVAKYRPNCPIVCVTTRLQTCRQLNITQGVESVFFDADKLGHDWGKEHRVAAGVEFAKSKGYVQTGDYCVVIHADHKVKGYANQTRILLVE
# Procedure, shortened: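 Substrate mix (0.5 mM PEP, 0.1 mM ADP, 7 mM MgCl2, 50 mM KCl, pH 7.2 imidazole) received compound by pin tool, then 0.2 nM LmPYK E451W. After 1 h at room temperature, PKLight was added and luminescence measured.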
# [16] = biological target: Pyruvate kinase PKM (Homo sapiens) (UniProt P14618); assay: qHTS Assay for Activators of Human Muscle Pyruvate Kinase (AID 954; active means well fitted curve in the direction sought with a large enough effect, not every such curve was filed as active;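 further: 0% = uninhibited enzyme and -100% = no enzyme or full thiadiazolimine inhibition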); settings: purified human muscle pyruvate kinase, luciferase-coupled luminescence, 1 h; series mostly up to 57.5 µM
# Sequence of Pyruvate kinase PKM (Homo sapiens) (P14618 whole entry, looked up): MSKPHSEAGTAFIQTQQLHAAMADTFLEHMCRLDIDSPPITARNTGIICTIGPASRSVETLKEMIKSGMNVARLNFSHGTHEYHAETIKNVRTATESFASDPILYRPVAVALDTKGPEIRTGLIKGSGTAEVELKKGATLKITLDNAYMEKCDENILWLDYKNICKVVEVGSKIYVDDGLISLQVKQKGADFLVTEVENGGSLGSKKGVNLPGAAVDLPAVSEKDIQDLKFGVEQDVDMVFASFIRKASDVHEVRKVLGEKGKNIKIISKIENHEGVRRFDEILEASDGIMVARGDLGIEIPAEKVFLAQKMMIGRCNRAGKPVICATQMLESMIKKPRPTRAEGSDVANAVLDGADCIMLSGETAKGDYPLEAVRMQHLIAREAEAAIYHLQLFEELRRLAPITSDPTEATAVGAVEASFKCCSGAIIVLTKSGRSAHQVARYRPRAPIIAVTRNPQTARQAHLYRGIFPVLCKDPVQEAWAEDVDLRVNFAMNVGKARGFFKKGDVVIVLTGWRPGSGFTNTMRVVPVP
# Procedure, shortened: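 Compound pinned into substrate mix (0.5 mM PEP, 0.1 mM ADP), then 0.1 nM PKM2 added; 1 h, RT. Stop/detection luciferase reagent added, luminescence read. Normalized to no-inhibition and no-enzyme or reference-inhibitor controls.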
# [17] = biological target: Alpha-galactosidase A (Homo sapiens) (UniProt P06280); assay: Counterscreen for Glucocerebrosidase Inhibitors: qHTS Assay for Human alpha-Galactosidase at pH 4.5 (AID 992; active means well fitted curve in the direction sought with a large enough effect; an effect the other way counts as inactive or inconclusive; further: 0% is about no effect); settings: purified enzyme, fluorogenic substrate; series mostly up to 76.9 µM
# Procedure, shortened: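 Steps: enzyme (2 nM final), then compound across 0.7 nM to 77 uM, then 80 uM fluorogenic galactopyranoside substrate; incubate 20 min at room temperature; quench at pH 10; measure fluorescence at 365/440 nm.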
# [18] = biological target: alpha-glucosidase (Oryza sativa, rice) (UniProt Q653V4); assay: Counterscreen for Glucocerebrosidase Inhibitors: qHTS Assay for Rice alpha-Glucosidase at pH 5.0 (AID 997; active means well fitted curve in the direction sought with a large enough effect; an effect the other way counts as inactive or inconclusive;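 further: 0% = full activity with enzyme and -100% = basal without enzyme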); settings: rice alpha-glucosidase enzyme activity; series mostly up to 76.9 µM
# Procedure, shortened: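 Endpoint fluorogenic assay at pH 5.0: compounds (0.7 nM to 77 uM) titrated against 4 nM rice enzyme and 400 uM 4-MU-alpha-glucoside for 20 min at room temperature; NaOH/glycine stop, read ex 365/em 440 nm, Hill-fitted AC50.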
smiles,measurement,setting,value
CC(=O)O[C@H]1CC[C@H]2[C@@H]3CCC4=C[C@@H](C5SCCS5)[C@H](OC(C)=O)C[C@]4(C)[C@H]3CC[C@@]12C,Potency,[1],> 11.4 µM
same,"activity change, negative = inhibition",[2],-2.54%
same,"activity, negative = inhibition",[3],0.282%
same,Potency,[4],> 46 µM
same,Potency,[5],> 9.22 µM
same,"activity change, negative = inhibition",[6],5.72% [at 11.4 µM]
same,outcome,[7],inactive
COC(=O)c1c(C)ccc2c(O)c3c(cc12)C(=O)c1c2c(cc(O)c1C3=O)[C@@]1(C)O[C@@](C)(O2)[C@@H](O)[C@H](N(C)C)[C@H]1O,Potency,[1],> 11.4 µM
same,Potency,[8],5.01 µM (active)
same,"activity change, negative = inhibition",[9],-7.69%
same,"activity, negative = inhibition",[3],10.6%
same,Potency,[4],> 46 µM
same,Potency,[5],> 9.22 µM
same,"activity change, negative = inhibition",[6],-7.99% [at 11.4 µM]
same,outcome,[7],inactive
O=[As](O)(O)c1ccc(Cc2ccc([As](=O)(O)O)cc2)cc1,Potency,[1],> 11.4 µM
same,"activity change, negative = inhibition",[9],-132% (active)
same,"activity, negative = inhibition",[3],-5.31%
same,Potency,[4],> 46 µM
same,Potency,[5],> 9.22 µM
C[C@H]1CC[C@@]2(NC1)O[C@@H]1C[C@@H]3[C@@H]4CC=C5C[C@@H](O)CC[C@]5(C)[C@@H]4CC[C@]3(C)[C@H]1[C@@H]2C,Potency,[1],> 11.4 µM
same,Potency,[8],inactive
same,"activity change, negative = inhibition",[9],24.2%
same,"activity, negative = inhibition",[3],7.42%
same,Potency,[4],> 46 µM
same,Potency,[5],> 9.22 µM
same,"activity change, negative = inhibition",[6],-0.366% [at 11.4 µM]
same,outcome,[7],inactive
C[C@@H]1O[C@@H](O[C@H]2C[C@@H](O)[C@@]3(CO)[C@H]4[C@H](O)C[C@]5(C)[C@@H](C6=CC(=O)OC6)CC[C@]5(O)[C@H]4CC[C@@]3(O)C2)[C@@H](O)[C@H](O)[C@H]1O,Potency,[1],> 11.4 µM
same,"activity change, negative = inhibition",[9],-104% (active)
same,"activity, negative = inhibition",[3],-4.36%
same,"activity change, negative = inhibition",[6],-1.14% [at 11.4 µM]
same,outcome,[7],inactive
O=C(O)CN1CCN(CC(=O)O)CC(=O)[O][Hg][O]C(=O)C1,Potency,[1],0.199 µM (active)
same,"activity change, negative = inhibition",[2],18.9%
same,"activity, negative = inhibition",[3],1.17%
same,"activity change, negative = inhibition",[6],-1.36% [at 11.4 µM]
same,outcome,[7],inactive
same,"activity change, positive = activation",[10],-78.1% [at 11.4 µM]
same,Potency,[11],3.16 µM (active)
Nc1ncnc2c1ncn2[C@@H]1O[C@@H](COP(=O)(O)CP(=O)(O)OP(=O)(O)O)[C@H](O)[C@@H]1O,"activity change, negative = inhibition",[2],-0.584% [at 38 µM]
same,Potency,[8],inactive
same,"activity change, negative = inhibition",[9],3.86% [at 38 µM]
same,"activity, negative = inhibition",[3],-9.36% [at 38 µM]
same,Potency,[4],> 46 µM
same,Potency,[5],> 46 µM
same,Potency,[6],inactive
same,outcome,[7],inactive
same,outcome,[12],inactive
same,outcome,[13],inactive
same,Potency,[14],inactive
same,outcome,[15],inactive
same,outcome,[16],inactive
same,outcome,[17],inactive
same,outcome,[18],inactive
